According to the OligoGym collection:

target: ALDH9A1; assay: pooled miR-30 sensor sort-seq; sequence = guide strand; details: shRNA
Also: reference of the scale not given here.

TTGTTAATGAAGCACGTCCCAG was tested. Which sensor-assay potency score (higher = more potent) did it give?
Its sensor-assay potency score (higher = more potent) is -1.05.

TAATATTCGATTGTCACACGGC was tested. Which sensor-assay potency score (higher = more potent) did it give?
The sensor-assay potency score (higher = more potent) was 0.406.

How did the sensor-assay potency score (higher = more potent) turn out when TTATCCTAGTCTCTTTTCCTGT was run?
Its sensor-assay potency score (higher = more potent) is -0.816.

With TTCAGTTGTACTGCCTCTGTAA as the sequence, how does the sensor-assay potency score (higher = more potent) read?
The sensor-assay potency score (higher = more potent) was -0.536.

Which sensor-assay potency score (higher = more potent) does the source give for TAATACACAAGGTCTCATGTAA here?
The sensor-assay potency score (higher = more potent) was 0.189.

How did the sensor-assay potency score (higher = more potent) turn out when TTCTTGATTAGTATCTACAAGG was run?
The sensor-assay potency score (higher = more potent) was -0.856.

For TTGATGAGTGGACCCATCCTTG, which sensor-assay potency score (higher = more potent) is on record?
The sensor-assay potency score (higher = more potent) was -0.479.

How did the sensor-assay potency score (higher = more potent) turn out when TTAAAGGGTAGCTCCACTGGTG was run?
The sensor-assay potency score (higher = more potent) was -0.285.

With TAACACTTTAGCACCCTGCTCC as the sequence, how does the sensor-assay potency score (higher = more potent) read?
Its sensor-assay potency score (higher = more potent) is 0.132.

Which sensor-assay potency score (higher = more potent) does the source give for TAATACTCCAGGCACTGCCAGG here?
Its sensor-assay potency score (higher = more potent) is -1.24.

With TTAGTTAATACACAAGGTCTCA as the sequence, how does the sensor-assay potency score (higher = more potent) read?
Its sensor-assay potency score (higher = more potent) is -0.528.

With TTTGCCACTTTGACAAACCCAA as the sequence, how does the sensor-assay potency score (higher = more potent) read?
The sensor-assay potency score (higher = more potent) was -0.698.

Which sensor-assay potency score (higher = more potent) does the source give for TTTCTTGATTAGTATCTACAAG here?
Its sensor-assay potency score (higher = more potent) is -1.25.

How did the sensor-assay potency score (higher = more potent) turn out when TCTTTCTGCACAAATACTCTTG was run?
The sensor-assay potency score (higher = more potent) was -0.35.

For TTCTCTAGAAGTATGTTACTGG, which sensor-assay potency score (higher = more potent) is on record?
The sensor-assay potency score (higher = more potent) was -0.159.

TAAAAAAATGTCAATGAGCTGA was tested. Which sensor-assay potency score (higher = more potent) did it give?
Its sensor-assay potency score (higher = more potent) is -0.73.

For TTGATTAGTATCTACAAGGCAC, which sensor-assay potency score (higher = more potent) is on record?
Its sensor-assay potency score (higher = more potent) is 0.363.

With TAGATTTCCTCTATCGCAGTAG as the sequence, how does the sensor-assay potency score (higher = more potent) read?
The sensor-assay potency score (higher = more potent) was 0.289.

TTCTCTTATACTGAACGCCAAA was tested. Which sensor-assay potency score (higher = more potent) did it give?
Its sensor-assay potency score (higher = more potent) is -1.4.

TAACATTCAGTTGTACTGCCTC was tested. Which sensor-assay potency score (higher = more potent) did it give?
The sensor-assay potency score (higher = more potent) was -0.0109.
